Inconclusive results are not listed. Active and inactive are the calls of the source. The call rests on the fitted dose curve; in most records, active means well fitted curve in the direction sought with a large enough effect; inconclusive means small, poorly fitted or top-dose-only effect, or another doubt; inactive means no such curve, though single readings can be large; an effect the other way counts as inactive or inconclusive.
Legend:
MCC-26 = test: qHTS assay to identify novel small-molecules to repurpose for Merkel cell carcinoma treatment (AID 1296009); conditions: MCC and control cell lines, CellTiter-Glo viability, 72 h; series mostly up to 46 µM; further: nearly all actives have a fitted effect of over 60% in size
How it was run: (§1)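 Cell viability, measured as CellTiter-Glo luminescence, was normalized between DMSO and no-cell wells. The cells had been exposed to 8- or 11-point compound dilutions for 72 hr at 37 degree celsius.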

MKL-1 = test: as above; conditions: MCC and control cell lines, CellTiter-Glo viability, 72 h; series mostly up to 46 µM
How it was run: as §1

MKL-2 = test: as above; conditions: MCC and control cell lines, CellTiter-Glo viability, 72 h; series mostly up to 46 µM
How it was run: as §1

NIH3T3 = test: as above; conditions: MCC and control cell lines, CellTiter-Glo viability, 72 h; at 44.8 µM (top of the series) unless noted
How it was run: as §1

UISO = test: as above; conditions: MCC and control cell lines, CellTiter-Glo viability, 72 h; series mostly up to 46 µM
How it was run: as §1

WaGa = test: as above; conditions: MCC and control cell lines, CellTiter-Glo viability, 72 h; series mostly up to 46 µM
How it was run: as §1

C33A = test: Primary qHTS to identify gynecologic anti-cancer compounds using libraries of approved drugs and bioactive compounds (AID 1345084); conditions: Gynecologic cancer cell panel viability, ATPlite luminescence, 48 h; series mostly up to 57.5 µM; further: nearly all actives have a fitted effect of over 55% in size
How it was run: (§2)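 48 h compound exposure at 37 C, 5% CO2; five-point qHTS. ATPlite luminescence readout of cell ATP.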

CAOV3 = test: as above; conditions: Gynecologic cancer cell panel viability, ATPlite luminescence, 48 h; series mostly up to 57.5 µM
How it was run: as §2

CASKI = test: as above; conditions: Gynecologic cancer cell panel viability, ATPlite luminescence, 48 h; series mostly up to 57.5 µM
How it was run: as §2

Es-2 = test: as above; conditions: Gynecologic cancer cell panel viability, ATPlite luminescence, 48 h; series mostly up to 57.5 µM
How it was run: as §2

HeLa = test: as above; conditions: Gynecologic cancer cell panel viability, ATPlite luminescence, 48 h; series mostly up to 57.5 µM
How it was run: as §2

Hek293T = test: as above; conditions: Gynecologic cancer cell panel viability, ATPlite luminescence, 48 h, control line for the selectivity index; series mostly up to 57.5 µM
How it was run: as §2

JEG-3 = test: as above; conditions: Gynecologic cancer cell panel viability, ATPlite luminescence, 48 h; series mostly up to 57.5 µM
How it was run: as §2

OV90 = test: as above; conditions: Gynecologic cancer cell panel viability, ATPlite luminescence, 48 h; series mostly up to 57.5 µM
How it was run: as §2

PA-1 = test: as above; conditions: Gynecologic cancer cell panel viability, ATPlite luminescence, 48 h; series mostly up to 57.5 µM
How it was run: as §2

SKOV3 = test: as above; conditions: Gynecologic cancer cell panel viability, ATPlite luminescence, 48 h; series mostly up to 57.5 µM
How it was run: as §2

Tov-21-G = test: as above; conditions: Gynecologic cancer cell panel viability, ATPlite luminescence, 48 h; series mostly up to 57.5 µM
How it was run: as §2

Tov112D = test: as above; conditions: Gynecologic cancer cell panel viability, ATPlite luminescence, 48 h; series mostly up to 57.5 µM
How it was run: as §2

[1] = Drug repurposing screens with cells derived from glioblastoma tumor samples (AID 1345199); conditions: GBM patient neurospheres viability, ATP luminescence, 48 h; further: nearly all actives have a fitted effect of over 40% in size; further: potency means the concentration at half of the fitted maximal effect
How it was run: (§3)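 Primary testing used CD133+ neurospheres from four GBM patients, seven concentrations, 48 h exposure and ATP-based viability; confirmation added three slower-growing patient lines.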

astro = test: as above; conditions: viability, ATP luminescence, 48 h; series mostly up to 45.9 µM
How it was run: as §3

[2] = at 45.9 µM (top of the series), tumour line B
[3] = at 46 µM (top of the series), tumour line A
[4] = at 46.1 µM (top of the series), tumour line C
[5] = at 45.9 µM (top of the series), tumour line D
On the % scale 0 is the no-effect control and ±100 the full control effect.

CCN(CC)CC(=O)Nc1c(C)cccc1C
inactive: Potency (MCC-26) | Potency (MKL-1) | Potency (MKL-2) | outcome (NIH3T3) | Potency (UISO) | Potency (WaGa) | Potency (C33A) | Potency (CAOV3) | Potency (CASKI) | Potency (Es-2) | Potency (HeLa) | Potency (Hek293T) | Potency (JEG-3) | Potency (OV90) | Potency (PA-1) | Potency (SKOV3) | Potency (Tov-21-G) | Potency (Tov112D) | activity, negative = cell killing [1, 2] -12.8% | activity, negative = cell killing [1, 3] 16.4% | activity, negative = cell killing [1, 4] -29.2%

CN(C(=O)CCCOc1ccc2[nH]c(=O)ccc2c1)C1CCCCC1
active: Potency ([1]; tumour line A) 11.2 µM
inactive: Potency (MCC-26) | Potency (MKL-1) | Potency (MKL-2) | Potency (UISO) | Potency (WaGa) | Potency (C33A) | Potency (CAOV3) | Potency (CASKI) | Potency (Es-2) | Potency (HeLa) | Potency (Hek293T) | Potency (JEG-3) | Potency (OV90) | Potency (Tov-21-G) | Potency (Tov112D) | activity, negative = cell killing [1, 2] -16.8% | Potency (astro)

CCN1CCc2nc(N)oc2CC1
inactive: Potency (MCC-26) | Potency (MKL-1) | Potency (MKL-2) | Potency (UISO) | Potency (WaGa) | Potency (C33A) | Potency (CAOV3) | Potency (CASKI) | Potency (Es-2) | Potency (HeLa) | Potency (Hek293T) | Potency (JEG-3) | Potency (OV90) | Potency (PA-1) | Potency (Tov-21-G) | Potency (Tov112D) | activity, negative = cell killing [1, 2] -14.6% | activity, negative = cell killing [1, 5] -6.92% | activity, negative = cell killing [1, 4] -18.3% | Potency (astro)

CCN(Cc1ccncc1)C(=O)C(CO)c1ccccc1 (configuration not stated)
inactive: Potency (MCC-26) | Potency (MKL-1) | Potency (MKL-2) | Potency (UISO) | Potency (WaGa) | Potency (C33A) | Potency (CAOV3) | Potency (CASKI) | Potency (Es-2) | Potency (HeLa) | Potency (Hek293T) | Potency (JEG-3) | Potency (OV90) | Potency (PA-1) | Potency (SKOV3) | Potency (Tov-21-G) | Potency (Tov112D) | activity, negative = cell killing [1, 2] -2.8% | activity, negative = cell killing [1, 5] -5.82% | activity, negative = cell killing [1, 3] -16.9% | activity, negative = cell killing [1, 4] 1.27% | Potency (astro)

C[C@]12C=CC(=O)C=C1CC[C@H]1[C@@H]3C[C@@H](O)[C@](O)(C(=O)CO)[C@@]3(C)C[C@H](O)[C@@]12F
inactive: Potency (MCC-26) | Potency (MKL-1) | Potency (MKL-2) | outcome (NIH3T3) | Potency (UISO) | Potency (WaGa) | Potency (C33A) | Potency (CAOV3) | Potency (CASKI) | Potency (Es-2) | Potency (Hek293T) | Potency (JEG-3) | Potency (OV90) | Potency (PA-1) | Potency (SKOV3) | Potency (Tov-21-G) | Potency (Tov112D) | activity, negative = cell killing [1, 2] -11.4% | activity, negative = cell killing [1, 5] -6.95% | activity, negative = cell killing [1, 3] -27.1% | activity, negative = cell killing [1, 4] 7.27% | Potency (astro)

COc1ccc(CN(CCN(C)C)c2ccccn2)cc1
inactive: Potency (MCC-26) | Potency (MKL-1) | Potency (MKL-2) | Potency (UISO) | Potency (WaGa) | Potency (C33A) | Potency (CAOV3) | Potency (CASKI) | Potency (Es-2) | Potency (HeLa) | Potency (Hek293T) | Potency (JEG-3) | Potency (OV90) | Potency (PA-1) | Potency (SKOV3) | Potency (Tov-21-G) | Potency (Tov112D) | activity, negative = cell killing [1, 2] -3.6% | activity, negative = cell killing [1, 4] -2.37%
active: Potency ([1]; tumour line A) 35.5 µM

NC(=O)N1c2ccccc2C=Cc2ccccc21
inactive: Potency (MCC-26) | Potency (MKL-1) | Potency (MKL-2) | Potency (UISO) | Potency (WaGa) | Potency (C33A) | Potency (CAOV3) | Potency (CASKI) | Potency (Es-2) | Potency (HeLa) | Potency (Hek293T) | Potency (JEG-3) | Potency (OV90) | Potency (PA-1) | Potency (Tov-21-G) | Potency (Tov112D) | activity, negative = cell killing [1, 2] -0.221% | activity, negative = cell killing [1, 5] -27.4% | activity, negative = cell killing [1, 3] -32.7% | activity, negative = cell killing [1, 4] -16.6%

COc1ccc(CCN(C)CCCC(C#N)(c2cc(OC)c(OC)c(OC)c2)C(C)C)cc1OC (configuration not stated)
active: Potency ([1]; tumour line A) 14.1 µM
inactive: Potency (MCC-26) | Potency (MKL-1) | Potency (MKL-2) | Potency (UISO) | Potency (WaGa) | Potency (C33A) | Potency (CAOV3) | Potency (CASKI) | Potency (Es-2) | Potency (HeLa) | Potency (Hek293T) | Potency (JEG-3) | Potency (OV90) | Potency (SKOV3) | Potency (Tov-21-G) | Potency (Tov112D) | activity, negative = cell killing [1, 2] -13.5% | activity, negative = cell killing [1, 4] -13.9%

C(=C\c1ccccc1)/CN1CCN(C(c2ccccc2)c2ccccc2)CC1
inactive: Potency (MCC-26) | Potency (MKL-1) | Potency (MKL-2) | Potency (UISO) | Potency (WaGa) | Potency (C33A) | Potency (CAOV3) | Potency (CASKI) | Potency (Es-2) | Potency (HeLa) | Potency (Hek293T) | Potency (JEG-3) | Potency (OV90) | Potency (PA-1) | Potency (Tov-21-G) | Potency (Tov112D) | activity, negative = cell killing ([1]; at 20 µM (top of the series), tumour line C) -1.05% | activity, negative = cell killing ([1]; at 21.2 µM (top of the series), tumour line B) -13.5% | activity, negative = cell killing ([1]; at 21.2 µM (top of the series), tumour line D) -14% | Potency (astro)
active: Potency ([1]; tumour line A) 7.08 µM

OC(CCN1CCCCC1)(c1ccccc1)C1CCCCC1 (configuration not stated)
inactive: Potency (MCC-26) | Potency (MKL-1) | Potency (MKL-2) | Potency (UISO) | Potency (WaGa) | Potency (C33A) | Potency (CAOV3) | Potency (CASKI) | Potency (Es-2) | Potency (HeLa) | Potency (Hek293T) | Potency (JEG-3) | Potency (PA-1) | Potency (SKOV3) | Potency (Tov-21-G) | Potency (Tov112D) | activity, negative = cell killing [1, 2] -11.3% | activity, negative = cell killing [1, 4] -28%

CN(C)[C@@H]1C(=O)C(C(N)=O)=C(O)[C@@]2(O)C(=O)C3=C(O)c4c(O)ccc(Cl)c4[C@@H](O)[C@H]3C[C@@H]12
inactive: Potency (MCC-26) | Potency (MKL-1) | Potency (MKL-2) | outcome (NIH3T3) | Potency (UISO) | Potency (WaGa) | Potency (C33A) | Potency (CAOV3) | Potency (CASKI) | Potency (Es-2) | Potency (Hek293T) | Potency (JEG-3) | Potency (OV90) | Potency (PA-1) | Potency (SKOV3) | Potency (Tov-21-G) | Potency (Tov112D) | activity, negative = cell killing [1, 2] -11.7% | activity, negative = cell killing [1, 5] -27% | activity, negative = cell killing [1, 4] -29.4% | Potency (astro)
